# High-throughput results deposited in PubChem BioAssay by National Center for Advancing Translational Sciences (NCATS).
# Lamin A splicing = modulators of lamin A splicing; 200,000 compounds, 0.01% hits; HeLa LMNA splicing GFP/RFP minigene ratio, 48 h; Potency, µM (highest dose often 46.1 µM), for inactives: at the highest dose ratio change, negative = inhibition, actives largely listed as inhibitors; active means well fitted inhibition curve with a large enough effect in the signal ratio, with a control signal flat, not every such curve was filed as active; inconclusive means small, poorly fitted or top-dose-only effect, or effect the other way, or a change in a side signal; the % refers to the signal ratio; further: potency means the concentration at half of the fitted maximal effect; on the % scale 0 is the no-effect control and ±100 the full control effect
#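 Read-out is the ratio of GFP to DsRed2 object intensity, acquired by 488 nm laser-scanning cytometry on HeLa lamin A-EGFP minigene reporter cells. Compound incubation 48 hrs at 37 °C in Opti-MEM with 2% FBS; DMSO 0.5% final.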
# Tau ThT inhib = inhibitors of human tau fibril formation, thioflavin T binding | 270,000 compounds, 2.1% hits | Potency, µM (highest dose often 57.4 µM), inactives show top-dose activity, negative = inhibition, hits mostly inhibitors | recombinant tau K18 P301L, heparin-induced fibrillization, ThT fluorescence | AID 1460; further: potency means the concentration at half of the fitted maximal effect; on the % scale 0 is the no-effect control and ±100 the full control effect; nearly all actives have a fitted effect of over 55% in size
#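 Recombinant human tau K18 fragment […] carrying P301L, 15 uM unlabeled plus 0.24 uM Alexa 594-labeled, was fibrillized with 20 uM heparin in 100 mM sodium acetate pH 7 for 6 hr at 37 C; 30 uM ThT fluorescence read after 1 hr.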
# CBFb-RUNX1 inh = inhibitors of human CBF-beta and RUNX1 interaction. 230,000 tested, under 10 active. Potency, µM (doses to about 59.8 µM), inactives show at the top dose activity, negative = inhibition, usual class: inhibitors. AlphaScreen CBFb-His/RUNX1-biotin binding, biochemical. Q01196+Q13951; further: % of control where 0% means no effect
#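 Inhibition was taken as any reduction in AlphaScreen signal from the CBF-beta–RUNX1 pair (His and biotin tags, 30 nM each), measured after compound (15 min) and bead (90 min) incubations at room temperature.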
# Tau fluor counter = counter-screen for tau fibril formation inhibitors. Potency, µM (titrated, usually from 57.7 µM), without a hit: at the top dose activity change, negative = decrease. tau K18 P301L Alexa594 fluorescence, heparin fibrillization. 280,000 compounds, 0.93% hits; further: potency means the concentration at half of the fitted maximal effect; on the % scale 0 is the no-effect control and ±100 the full control effect; nearly all actives have a fitted effect of over 55% in size
#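 Human tau K18 P301L (15 uM unlabeled, 0.24 uM Alexa 594-labeled) in 100 mM sodium acetate pH 7 with 20 uM heparin, 6 hr at 37 C. ThT 30 uM added, 1 hr ambient; Alexa 594 FP and total fluorescence read at 555/632 nm.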
# Tau fibril FP = tau fibrillization inhibition (FP); P10636; 280,000 compounds, 0.39% hits; Potency, µM (highest dose often 57.7 µM), without a hit: top-dose activity, negative = inhibition, hits mostly inhibitors; K18 P301L tau heparin fibrillization, Alexa594 FP, 6 h; further: potency means the concentration at half of the fitted maximal effect; on the % scale 0 is the no-effect control and ±100 the full control effect; nearly all actives have a fitted effect of over 55% in size
#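 Read-out: fluorescence polarization of Alexa 594-labeled tau (0.24 uM), 555 nm excitation, 632 nm emission. Mixtures held 15 uM unlabeled K18 P301L, compound and 20 uM heparin, pH 7 acetate buffer, incubated 6 hr at 37 C.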
# KDM4E inh = inhibitors of human JMJD2E histone demethylase | Potency, µM (doses to about 57.1 µM), for the others: at the top dose activity change, negative = inhibition, most hits filed as inhibitors | JMJD2E catalytic domain, FDH-coupled NADH fluorescence (FDH is formaldehyde dehydrogenase) | B2RXH2 | 230,000 compounds, 1.6% hits | AID 2147; active means well fitted inhibition curve with a large enough effect, not every such curve was filed as active; inconclusive means small, poorly fitted or top-dose-only effect, or another doubt; inactive means no such curve, though single readings can be large or run the other way;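 further: potency means the concentration at half of the fitted maximal effect; 0% = wells with enzyme and -100% = buffer wells without enzyme; nearly all actives have a fitted effect of over 50% in size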
# Target sequence (B2RXH2 1-337 limits assumed): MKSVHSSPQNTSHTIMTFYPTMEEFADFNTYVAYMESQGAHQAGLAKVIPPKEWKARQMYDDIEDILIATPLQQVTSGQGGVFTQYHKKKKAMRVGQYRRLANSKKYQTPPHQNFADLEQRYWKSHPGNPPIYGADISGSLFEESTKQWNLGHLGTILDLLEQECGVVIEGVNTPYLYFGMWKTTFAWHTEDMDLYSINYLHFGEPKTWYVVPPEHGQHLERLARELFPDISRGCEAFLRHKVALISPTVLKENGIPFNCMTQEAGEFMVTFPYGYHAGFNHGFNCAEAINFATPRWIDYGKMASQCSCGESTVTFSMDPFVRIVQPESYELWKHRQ
# Starred values were filed as active, the others as inactive; ? = inconclusive; / = no result shown; [ ] = dose if it differs, or a comment. The list is not random: actives were taken first. Their share in the collection is about 3.2%. Unless noted, the call rests on the fitted dose curve; in most records, active means well fitted curve in the direction sought with a large enough effect; inconclusive means small, poorly fitted or top-dose-only effect, or another doubt; inactive means no such curve, though single readings can be large; an effect the other way counts as inactive or inconclusive.
SMILES,Lamin A splicing,Tau ThT inhib,CBFb-RUNX1 inh,Tau fluor counter,Tau fibril FP,KDM4E inh
Cc1ccc(O)c(NC(=O)c2ccc(Br)c(S(=O)(=O)N3CCCCC3)c2)c1,/,-12%,/,13µM*[quencher],-3%,/
O=C(CCc1ccccc1)Nc1ncn[nH]1,3%,-2%,-10%,2%,3%,8%
Cc1ccc(S(=O)(=O)Nc2cc3c(cc2NCc2ccccc2)n(C)c(=O)n3C)c(C)c1,/,18µM*,/,?,?,/
CCC(=O)Nc1nc(CC(=O)Nc2ccccc2OC)cs1,-8%,-1%,-10%,1%,-8%,-1%
O=c1cc(-c2ccccc2O)oc2cc(O)cc(O)c12,/,?,7%[21.7 µM],?,1%,-21%
Cc1c(Cl)cccc1NS(=O)(=O)c1ccc(-c2cnc(C3CC3)o2)cc1,?,-16%,/,?,-6%,/
CCCCCCC(=O)Nc1nc(C)c(-c2csc(Nc3ccc(Cl)cc3)n2)s1,7%,5µM*,-14%,6.3µM*[quencher],0%,3%
COc1ccc(-c2cc(C(F)(F)F)nc(SCC(=O)NC(C)c3ccccc3)n2)cc1 (centres undefined),/,-5%,/,-14%,?,/
C[C@@H](C(=O)Nc1ccc2ccccc2c1)[C@H]1C[C@]1(C)[C@H](NS(=O)(=O)c1ccc2ccccc2c1)c1ccccc1,/,-4%,9%,-18%,?,?
Cc1c(N=c2scc(-c3ccccc3)n2C)c(=O)n(-c2ccccc2)n1C,/,-11%,-3%,-9%,1%,1%
Cc1cc(Br)c2c(c1)/C(=C/C(=O)c1cccs1)C(=O)N2,-25%[46 µM],?,-22%,-8%,-2%,-8%
O=C(O)c1cccc(Nc2ncnc3c2cnn3-c2ccccc2)c1,-1%,?,3%,-14%,-6%,-1%
COc1cc([N+](=O)[O-])cc(/C=N/NC(=O)c2cc(-c3ccccc3)nc3ccccc23)c1O,/,16µM*,-6%,?,13%,22µM*
